Measured values: ChEMBL document CHEMBL3988442, “University of Dundee, Small-Polar-MMV Screening Library” (2021)
For some assays here: Measured potencies and affinities stand elsewhere.

Columns and labels:
Parameters in all cases: scale not given: direction of the effect not stated beside the values
[1] = biological target: Protein translocase subunit SecA (Escherichia coli (strain K12)) (UniProt P10408); test: Assay to Identify E. coli SecA ATPase Inhibitors; assay type: functional; conditions: 30 µM
Protein translocase subunit SecA (Escherichia coli (strain K12)), sequence (P10408 whole entry): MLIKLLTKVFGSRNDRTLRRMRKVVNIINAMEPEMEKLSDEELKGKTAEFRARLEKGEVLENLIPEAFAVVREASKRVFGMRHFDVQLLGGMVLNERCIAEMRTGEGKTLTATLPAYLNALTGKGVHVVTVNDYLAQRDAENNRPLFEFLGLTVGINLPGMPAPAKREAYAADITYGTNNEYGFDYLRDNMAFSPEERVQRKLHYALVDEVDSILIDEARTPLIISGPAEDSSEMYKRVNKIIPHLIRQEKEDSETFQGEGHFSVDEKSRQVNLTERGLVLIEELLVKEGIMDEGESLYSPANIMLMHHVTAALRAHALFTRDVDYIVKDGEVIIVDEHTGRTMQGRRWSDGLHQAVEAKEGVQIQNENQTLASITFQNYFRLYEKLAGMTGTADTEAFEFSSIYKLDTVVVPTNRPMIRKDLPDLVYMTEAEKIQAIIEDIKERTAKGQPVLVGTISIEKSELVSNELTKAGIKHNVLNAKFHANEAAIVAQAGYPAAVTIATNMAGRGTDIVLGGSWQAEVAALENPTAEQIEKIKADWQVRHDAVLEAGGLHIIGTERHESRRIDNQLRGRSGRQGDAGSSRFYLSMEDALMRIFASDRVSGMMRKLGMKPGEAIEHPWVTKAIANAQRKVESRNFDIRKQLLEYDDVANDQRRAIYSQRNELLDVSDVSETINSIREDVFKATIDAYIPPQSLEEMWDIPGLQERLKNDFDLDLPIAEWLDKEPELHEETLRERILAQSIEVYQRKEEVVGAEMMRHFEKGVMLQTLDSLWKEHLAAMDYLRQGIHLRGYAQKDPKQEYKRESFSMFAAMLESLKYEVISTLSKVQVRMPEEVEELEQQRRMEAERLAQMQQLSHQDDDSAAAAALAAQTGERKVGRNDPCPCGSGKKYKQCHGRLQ

[2] = biological target: T1, Ubiquitin-activating enzyme e1, putative (Leishmania donovani (strain BPK282A1)) (UniProt E9BSI1); test: Leishmania donovani Ubiquitin Activating Enzyme (LdE1); assay type: functional; conditions: 30 µM
T1 sequence (whole entry): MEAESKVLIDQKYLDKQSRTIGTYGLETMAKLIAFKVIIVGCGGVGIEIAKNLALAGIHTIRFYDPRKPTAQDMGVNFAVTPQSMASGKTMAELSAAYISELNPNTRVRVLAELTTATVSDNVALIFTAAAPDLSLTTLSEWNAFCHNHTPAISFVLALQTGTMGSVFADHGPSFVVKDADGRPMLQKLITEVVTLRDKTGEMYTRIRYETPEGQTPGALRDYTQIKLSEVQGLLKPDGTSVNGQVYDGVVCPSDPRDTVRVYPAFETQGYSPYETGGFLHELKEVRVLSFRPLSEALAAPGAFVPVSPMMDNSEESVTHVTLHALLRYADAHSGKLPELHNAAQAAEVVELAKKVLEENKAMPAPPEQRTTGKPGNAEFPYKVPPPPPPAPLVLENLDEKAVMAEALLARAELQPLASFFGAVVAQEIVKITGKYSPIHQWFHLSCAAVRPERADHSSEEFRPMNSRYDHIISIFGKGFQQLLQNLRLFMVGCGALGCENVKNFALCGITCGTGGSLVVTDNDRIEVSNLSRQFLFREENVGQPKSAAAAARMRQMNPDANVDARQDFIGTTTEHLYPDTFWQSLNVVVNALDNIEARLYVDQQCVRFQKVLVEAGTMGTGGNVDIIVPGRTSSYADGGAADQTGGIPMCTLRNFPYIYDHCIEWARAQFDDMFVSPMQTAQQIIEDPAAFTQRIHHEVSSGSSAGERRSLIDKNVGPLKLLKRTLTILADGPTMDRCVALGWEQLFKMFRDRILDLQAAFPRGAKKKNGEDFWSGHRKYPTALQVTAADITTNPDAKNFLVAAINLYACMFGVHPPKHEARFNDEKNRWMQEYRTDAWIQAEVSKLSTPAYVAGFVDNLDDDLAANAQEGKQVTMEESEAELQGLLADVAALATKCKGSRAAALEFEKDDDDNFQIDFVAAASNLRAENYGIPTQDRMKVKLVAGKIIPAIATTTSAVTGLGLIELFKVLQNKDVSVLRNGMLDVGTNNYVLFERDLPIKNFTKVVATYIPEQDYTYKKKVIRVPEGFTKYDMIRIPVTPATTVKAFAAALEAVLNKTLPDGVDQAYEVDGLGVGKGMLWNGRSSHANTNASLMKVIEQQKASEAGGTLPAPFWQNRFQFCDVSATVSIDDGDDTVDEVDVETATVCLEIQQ

[3] = biological target: AMP-activated protein kinase, AMPK (Homo sapiens) (UniProt P54646+O43741+P54619+Q9UGJ0+Q9Y478+Q13131+Q9UGI9); test: AMP-dependent Kinase enzyme assay. An in vitro enzyme assay that detects ADP turnover that is directly proportional to AMPK activity. This uses naive AMPK that is activated during the assay with MK-8722; assay type: functional; conditions: 30 µM
[4] = biological target: Sialic acid-binding Ig-like lectin 9 (Homo sapiens) (UniProt Q9Y336); test: Hs-Siglec9 ALPHAscreen SOP 20170721; conditions: 10 µM
Sialic acid-binding Ig-like lectin 9 (Homo sapiens), sequence (Q9Y336 whole entry): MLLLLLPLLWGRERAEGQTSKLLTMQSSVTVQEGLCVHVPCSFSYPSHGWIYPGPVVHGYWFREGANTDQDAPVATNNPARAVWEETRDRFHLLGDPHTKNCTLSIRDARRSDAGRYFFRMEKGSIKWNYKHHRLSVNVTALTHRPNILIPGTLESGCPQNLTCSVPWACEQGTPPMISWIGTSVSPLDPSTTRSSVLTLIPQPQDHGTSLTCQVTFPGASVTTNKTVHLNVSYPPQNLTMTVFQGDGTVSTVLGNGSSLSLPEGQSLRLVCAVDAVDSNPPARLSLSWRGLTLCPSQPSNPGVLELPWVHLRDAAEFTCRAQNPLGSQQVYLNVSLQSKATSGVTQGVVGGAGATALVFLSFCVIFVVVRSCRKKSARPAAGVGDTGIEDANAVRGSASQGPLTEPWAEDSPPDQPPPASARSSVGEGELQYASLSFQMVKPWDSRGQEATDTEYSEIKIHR

Trypanosoma cruzi = test: Trypanosoma cruzi phosphomannomutase and mannose-1-phosphate guanylyltransferase assay; assay type: functional; conditions: 10 µM
[5] = biological target: T2, Arginase-2, mitochondrial (Homo sapiens) (UniProt P78540); test: in vitro enzyme assay to detect the production of urea directly proportional to the activity of Arginase II; assay type: functional; conditions: 33.3 µM; note: in the data most compounds retested in dose-response had high values
T2 sequence (whole entry): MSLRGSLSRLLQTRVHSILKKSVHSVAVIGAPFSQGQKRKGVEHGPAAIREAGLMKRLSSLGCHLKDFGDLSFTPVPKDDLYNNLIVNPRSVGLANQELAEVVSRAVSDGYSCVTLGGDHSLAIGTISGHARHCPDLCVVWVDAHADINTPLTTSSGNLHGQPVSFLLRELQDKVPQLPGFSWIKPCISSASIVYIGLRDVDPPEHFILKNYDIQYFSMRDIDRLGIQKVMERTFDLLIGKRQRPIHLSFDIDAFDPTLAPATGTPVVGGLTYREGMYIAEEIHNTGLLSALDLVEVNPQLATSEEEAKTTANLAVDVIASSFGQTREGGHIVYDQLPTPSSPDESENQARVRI

[6] = biological target: T3, Proteasome subunit beta (Trypanosoma cruzi) (UniProt O96673); test: Trypanosoma cruzi proteasome chymotrypsin-like activity (TcProtChymo) assay.; note: in the data most compounds retested in dose-response had high values; assay type: functional; conditions: 9.37 µM
T3 sequence (whole entry): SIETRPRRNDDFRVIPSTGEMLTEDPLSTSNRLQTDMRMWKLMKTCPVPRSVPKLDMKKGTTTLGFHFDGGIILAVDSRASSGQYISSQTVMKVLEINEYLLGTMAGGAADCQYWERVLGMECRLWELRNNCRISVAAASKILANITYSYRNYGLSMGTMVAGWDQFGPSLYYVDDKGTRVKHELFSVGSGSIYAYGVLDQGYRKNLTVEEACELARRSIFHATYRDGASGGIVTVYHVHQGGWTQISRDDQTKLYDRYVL

Homo sapiens = species: Homo sapiens; test: To identify inhibition of the IFN signalling (Jak-Stat) pathway via expression of an eGFP reporter gene under the control of an IFN-stimulated response element (ISRE) containing MxA promoter.; assay type: functional; conditions: 30 µM
[7] = biological target: T4, Tyrosyl-tRNA synthetase, putative (Trypanosoma cruzi (strain CL Brener)) (UniProt Q4DSP6); test: Trypanosoma cruzi tyrosyl tRNA synthetase (TcYRS) _High Tyrosine SOP; assay type: functional; conditions: 30 µM; note: in the data most compounds retested in dose-response had high values
T4 sequence (whole entry): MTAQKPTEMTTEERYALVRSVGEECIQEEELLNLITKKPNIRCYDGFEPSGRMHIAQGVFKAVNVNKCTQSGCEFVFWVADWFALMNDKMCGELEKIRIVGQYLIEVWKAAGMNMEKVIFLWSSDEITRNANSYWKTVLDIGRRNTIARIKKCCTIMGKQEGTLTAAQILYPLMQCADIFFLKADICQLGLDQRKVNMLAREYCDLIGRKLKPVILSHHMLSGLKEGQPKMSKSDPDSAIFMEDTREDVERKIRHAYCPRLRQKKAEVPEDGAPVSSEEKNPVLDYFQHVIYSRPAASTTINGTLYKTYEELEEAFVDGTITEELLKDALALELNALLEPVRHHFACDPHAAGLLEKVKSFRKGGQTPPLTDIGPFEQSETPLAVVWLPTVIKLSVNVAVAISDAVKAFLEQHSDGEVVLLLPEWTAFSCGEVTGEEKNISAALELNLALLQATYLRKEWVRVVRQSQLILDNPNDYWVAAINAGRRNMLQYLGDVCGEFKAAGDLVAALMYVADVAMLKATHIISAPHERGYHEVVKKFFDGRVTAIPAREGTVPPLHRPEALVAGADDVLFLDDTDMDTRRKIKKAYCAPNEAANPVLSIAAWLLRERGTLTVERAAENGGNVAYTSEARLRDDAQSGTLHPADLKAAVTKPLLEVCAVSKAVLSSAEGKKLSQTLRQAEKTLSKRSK

[8] = biological target: T4, Tyrosyl-tRNA synthetase, putative (Trypanosoma cruzi (strain CL Brener)); test: Trypanosoma cruzi tyrosyl tRNA synthetase (TcYRS) SOP; assay type: functional; conditions: 30 µM
[9] = biological target: Chromo domain-containing protein 1 (Saccharomyces cerevisiae (strain ATCC 204508 / S288c) (Baker's yeast)) (UniProt P32657); test: ScCHD-1 Enzyme Inhibition Assay; assay type: functional; conditions: 30 µM; note: in the data most compounds retested in dose-response had high values
Chromo domain-containing protein 1 (Saccharomyces cerevisiae (strain ATCC 204508 / S288c) (Baker's yeast)), sequence (P32657 whole entry, the tested form may be a part): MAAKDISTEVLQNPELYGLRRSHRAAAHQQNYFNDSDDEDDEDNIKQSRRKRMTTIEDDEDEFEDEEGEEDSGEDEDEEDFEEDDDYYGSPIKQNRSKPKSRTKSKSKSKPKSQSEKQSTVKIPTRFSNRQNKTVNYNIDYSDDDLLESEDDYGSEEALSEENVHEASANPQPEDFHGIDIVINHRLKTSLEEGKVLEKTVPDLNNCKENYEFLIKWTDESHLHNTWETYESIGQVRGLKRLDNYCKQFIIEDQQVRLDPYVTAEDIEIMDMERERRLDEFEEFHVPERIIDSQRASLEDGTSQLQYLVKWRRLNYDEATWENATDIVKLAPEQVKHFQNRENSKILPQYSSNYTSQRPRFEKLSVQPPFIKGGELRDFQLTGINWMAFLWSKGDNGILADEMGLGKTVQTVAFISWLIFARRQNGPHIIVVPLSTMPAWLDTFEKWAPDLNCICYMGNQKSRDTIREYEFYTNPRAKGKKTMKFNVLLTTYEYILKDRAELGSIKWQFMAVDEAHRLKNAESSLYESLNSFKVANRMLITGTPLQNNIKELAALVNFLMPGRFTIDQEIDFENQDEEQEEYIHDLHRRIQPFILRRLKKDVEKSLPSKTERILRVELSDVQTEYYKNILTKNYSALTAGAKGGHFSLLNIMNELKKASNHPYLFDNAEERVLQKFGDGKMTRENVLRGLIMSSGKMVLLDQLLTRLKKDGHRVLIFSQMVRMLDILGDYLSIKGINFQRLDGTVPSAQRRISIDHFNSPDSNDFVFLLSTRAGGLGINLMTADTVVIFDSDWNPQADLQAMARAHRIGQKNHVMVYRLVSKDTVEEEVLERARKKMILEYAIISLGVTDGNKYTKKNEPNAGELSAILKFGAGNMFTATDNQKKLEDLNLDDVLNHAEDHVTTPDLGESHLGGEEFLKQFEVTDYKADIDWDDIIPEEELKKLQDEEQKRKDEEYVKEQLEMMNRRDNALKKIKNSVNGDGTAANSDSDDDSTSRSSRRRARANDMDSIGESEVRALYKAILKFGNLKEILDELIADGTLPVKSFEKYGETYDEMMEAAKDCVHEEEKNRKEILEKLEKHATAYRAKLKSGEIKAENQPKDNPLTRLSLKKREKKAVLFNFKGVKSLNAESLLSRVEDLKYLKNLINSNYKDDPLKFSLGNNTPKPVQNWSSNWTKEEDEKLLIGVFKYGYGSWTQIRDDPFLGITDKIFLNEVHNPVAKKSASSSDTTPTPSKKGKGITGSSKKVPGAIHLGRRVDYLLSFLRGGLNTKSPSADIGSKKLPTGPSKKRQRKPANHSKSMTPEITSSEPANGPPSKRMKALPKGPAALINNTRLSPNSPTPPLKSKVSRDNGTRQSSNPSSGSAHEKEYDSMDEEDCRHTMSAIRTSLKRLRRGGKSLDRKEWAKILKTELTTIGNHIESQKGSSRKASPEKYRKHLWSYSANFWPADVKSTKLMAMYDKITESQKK

SMILES	Percent Effect [1]	Percent Effect [2]	Percent Effect [3]	Percent Effect [4]	Percent Effect (Trypanosoma cruzi)	Percent Effect [5]	Percent Effect [6]	Percent Effect (Homo sapiens)	Percent Effect [7]	Percent Effect [8]	Percent Effect [9]
Cc1oc(C)c(C(=O)NCc2cccnc2N(C)C)c1C	-1.52%	13.2%	4.37%	-11.8%	-3.57%	-1.53%	5.35%	-12.2%	1.47%	12.2%	-9.19%
O=S(=O)(c1ccccc1)N1CCC2(CCCN2CC2CCCC2)C1 (stereo unspecified)	-2.93%	-21.6%	-3%	2.91%	-0.489%	4.78%	13.3%	-13.9%	6.49%	5.13%	11%
Cc1[nH]ccc1C(=O)Nc1cccc(CN2CCC(CO)CC2)c1	-3.65%	23.7%	-7.05%	-13.3%	0.876%	-17.8%	8.34%	30.6%	3.19%	13%	-9.32%
CC(C)c1noc(C(C)N2CCN(CCN3CCCC3=O)CC2)n1 (stereo unspecified)	-5.03%	5.41%	-10%	9.09%	-2.17%	1.6%	-1.62%	9.64%	1.48%	1.24%	0.594%
NC(=O)CN1CCCN(C(=O)c2ccn(-c3ccccc3)n2)CC1	0.801%	9.72%	-1.01%	12.3%	1.26%	9.71%	11.9%	13.7%	5.26%	7.69%	-4.05%
Cc1nn(C)c(Cl)c1C1CCCN1C(=O)c1ccc2nncn2c1 (stereo unspecified)	-3.02%	0%	2.19%	-4.7%	-4.25%	0%	3.6%	-2.92%	-4.43%	-6.17%	-0.833%
CCc1nc2ccccc2c(=O)n1CC1(O)CCN(S(C)(=O)=O)CC1	-1.91%	17.6%	10.4%	9.5%	1.58%	7.66%	10.8%	17.4%	5.38%	14.3%	-11.7%
CCc1c(C(=O)N2CCN(CC(N)=O)CC2)cnn1C(C)(C)C	-6.88%	13.2%	-1.82%	18.1%	5.32%	3.6%	11.9%	-6.74%	4.43%	11.1%	-7.68%
CC(C)c1cnc(CNc2c(F)cccc2-n2cccn2)o1	1.05%	-1.39%	-3.66%	6.14%	1.26%	12.4%	11.2%	-14.6%	-1.05%	0%	0.741%
CC(O)CN1CCN(C(=O)c2ccc(N(C)C)nc2)CC1 (stereo unspecified)	-1.4%	33.8%	-9.23%	0.151%	4.68%	0%	11%	8.66%	7.77%	9.76%	-4.89%
Fc1ccc(CN2CCO[C@H]3[C@H](OCC4CC4)CC[C@@H]32)cc1	-2.57%	-2.67%	3.82%	0.245%	4.83%	-41.4%	8.89%	-14.2%	2.08%	-30%	-4.58%
Cn1cnnc1C1CCCN(C(=O)NCc2ccc3c(c2)OCO3)C1 (stereo unspecified)	-5.4%	-10.4%	-2.19%	-7.32%	3.43%	-12.8%	11.2%	-5.11%	9.52%	23.5%	-12.6%
O=C(c1ccc(F)cc1)N1C[C@H]2CCC[C@@]2(COCc2ccccn2)C1	-4.13%	8.11%	-4.94%	1.62%	2.44%	7.96%	22%	-12.1%	3.24%	17.9%	1.95%
O=C(c1ccnnc1)N1C[C@H](Oc2cccnc2)[C@H]2OCCC[C@H]21	-5.64%	0%	-1.06%	-4.69%	0.781%	-0.417%	4.65%	-14.6%	11.9%	15.8%	-3.24%
CC(=O)N1CCCCC1c1cc(CO)[nH]n1 (stereo unspecified)	-1.55%	1.35%	7%	5.31%	1.78%	2.09%	12.3%	10.5%	3.23%	6.49%	9.52%
CCc1nc(NCCCn2cccn2)c2c(n1)c(C)nn2C	-3.56%	20%	-0.746%	2.66%	0.197%	-0.528%	17.6%	8.9%	6.35%	12.8%	-12.1%
